Data published in ChEMBL document CHEMBL3988442, “University of Dundee, Small-Polar-MMV Screening Library” (2021).

species: Homo sapiens; experiment: To identify inhibition of the IFN signalling (Jak-Stat) pathway via expression of an eGFP reporter gene under the control of an IFN-stimulated response element (ISRE) containing MxA promoter.; type: functional; set-up: scale not given: direction of the effect not stated beside the values; details: 30 µM

Row | Structure (SMILES) | Percent Effect [%]
1 | Cc1cnn(CC2CCCN2C(=O)c2cccnc2N(C)C)c1 (centres undefined) | -17.9
2 | CC(NC(=O)NCc1cccc(Cl)c1)(C(=O)O)c1ccco1 (centres undefined) | -2.55
3 | CC(C)c1nc(C2CCCN(C(=O)c3ccnc(N(C)C)c3)C2)no1 (centres undefined) | 26.1
4 | Cc1cnc(CN2CCCC(c3cc(C(N)=O)[nH]n3)C2)cn1 (centres undefined) | 6.6
